Compound activity (PubChem BioAssay)
IkB signaling – inhibitors of IkB signaling in ABC-DLBCL cells. ABC-DLBCL IkBa-CBG/CBR dual luciferase ratio, 4 h; response scale: scaled: untreated 0%, proteasome inhibitor 100%. Potency, µM (top dose mostly 57.1 µM), inactives show at the top dose IkBa stabilization activation. 0.04% of 110,000 active; active = well fitted curve in the direction sought with a large enough effect in the signal ratio, not every such curve was filed as active; inconclusive = small, poorly fitted or top-dose-only effect, or a change in a side signal; the % refers to the signal ratio;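 also: the direction sought is a rising ratio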
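In this assay, an IκBα–CBG68 fusion accumulates when IKK-driven degradation is blocked; native CBR normalizes for cell number. OCI-Ly3 cells were treated 4 h with compound and doxycycline, then green and red light read after Chroma-Glo addition.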
p53ts 39C tox – kills p53ts cells at the nonpermissive temperature. H1299-p53A138V viability at 39C, ATP luminescence, 24 h. Potency, µM (series often up to 46.1 µM), inactives show top-dose activity change, negative = cell killing, hits mostly cytotoxic. 1.5% of 130,000 active; also: % is scaled to controls: 0 for no effect and ±100 for the full control effect; nearly all actives have a fitted effect of over 55% in size
ERK AVP block – inhibitors of vasopressin-stimulated ERK signaling pathway. HEK293-V1b, vasopressin-stimulated pERK AlphaScreen. Potency, µM (highest dose often 57.5 µM), without a hit: at the highest dose activity, negative = inhibition, hits mostly inhibitors. 0.99% of 72,000 active; also: % is scaled to controls: 0 for no effect and ±100 for the full control effect; nearly all actives have a fitted effect of over 55% in size
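Phosphorylated ERK1/2 detected via AlphaScreen bead proximity in lysates of V1b-expressing HEK293 cells given 25 nM vasopressin for 5 min after 30 min compound exposure (37 °C). AC50 from Hill equation; basal DMSO 0%, vasopressin 100%.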
p53ts 32C tox – kills p53ts cells at the permissive temperature. H1299-p53A138V at 32C, ATP luminescence viability, 24 h. Potency, µM (doses to about 46.1 µM), inactives show at the highest dose activity change, negative = cytotoxicity, usual class: cytotoxic. 0.93% of 130,000 active. AID 924;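 also: 0% = DMSO and -100% = full killing by reference compound; nearly all actives have a fitted effect of over 55% in size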
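H1299-p53 A138V cells (temperature-sensitive p53) exposed 24 h to up to 46 uM compound at 32C, where p53 is wild-type in conformation. Viability read as ATP luminescence and normalised to DMSO and 100 uM tamoxifen. AC50 fitted with the Hill equation.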
Peg3 imprint – inducers of genomic imprint erasure in mouse ES cells. mouse ES Peg3-LacZ reporter, beta-gal luminescence, 40 h. Potency, µM (highest dose often 60.7 µM), without a hit: at the top dose activity change, positive = activation, most hits filed as activators. 0.02% of 110,000 active. AID 1948
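Each well holds 300 Peg3LacZ-Neo (maternal) female ES cells incubated 40 h at 37C, 5% CO2. LacZ is measured by BetaGlo luminescence, with AC50 and maximum efficacy derived from dose-response curves.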
* = called active by the depositor; ? = inconclusive; . = no result shown; [ ] = remark or other dose. This is a sample that favours compounds with a hit; in the whole collection about 2.3% have one here. Unless noted, calls follow the shape of the dose curve; as a rule, active = well fitted curve in the direction sought with a large enough effect; inconclusive = small, poorly fitted or top-dose-only effect, or another doubt; inactive = no such curve, though single readings can be large; an effect the other way counts as inactive or inconclusive. Potency is read from the fitted curve at half-maximal effect.

SMILES | IkB signaling | p53ts 39C tox | ERK AVP block | p53ts 32C tox | Peg3 imprint
Cc1ccc(S(=O)(=O)O[C@@H]2[C@H]([C@@H]3COC(C)(C)O3)O[C@H]3OC(C)(C)O[C@@H]32)cc1 | 0%[11.4 µM] | 0%[9.22 µM] | 8%[11.5 µM] | -4%[9.22 µM] | 3%[10.9 µM]
COc1cc(NC(=O)c2ccc3oc(=O)c(S(=O)(=O)c4ccccc4)cc3c2)cc(OC)c1 | ? | ? | . | 16µM* | -6%[10.9 µM]
CC1CC(C)(C)Nc2ccc(OC(=O)c3ccco3)cc21 (stereo not drawn) | ? | 10µM* | -17% | 16µM* | -54%
Nc1c(Cl)cc(Cl)cc1Cl | -1% | 4% | 26% | 8%[1.84 µM] | 3%
O=C(Nc1ccc(N2CCOCC2)cc1)c1cnsn1 | ? | 5µM* | -4% | 4µM* | -80%
COc1ccc2noc3c2c1C(=O)c1ccccc1-3 | ? | -15% | ? | 13µM* | -65%
COc1ccc2c(c1)Cc1sc(NC(=O)c3cccc(Cl)c3)nc1-2 | -2% | 25µM* | . | ? | 11%[10.9 µM]
COc1cccc(C(=O)Nc2ccc(C(=O)O)cc2)c1 | 11% | -1% | 0% | 10% | -90%
Cc1cc2nc(-c3cccnc3SCC(=O)NCc3ccco3)[nH]c2cc1C | ? | 5µM* | -5% | 5µM* | -94%
C=Cc1ccc(Cn2c(C(=O)O)c(CNCCc3ccccc3)c3ccc(C)cc32)cc1 | ? | ? | . | 38% | 5%[10.9 µM]
CCOC(=O)CSc1nc(N)c(C#N)c(-c2ccc(OCC)cc2)c1C#N | 1% | -14% | 0% | -6% | -5%
Cc1nc2ccc(N)cc2s1 | 2% | 17% | . | -7% | -14%
O=C(CSc1nc2ccccc2o1)Nc1nc2c(s1)CCCC2 | ? | 13µM* | -28% | ? | -37%
O=C(CN1C(=O)C(c2ccc(F)cc2)=NC12CCCCCC2)Nc1ccc(F)c(Cl)c1 | ? | 10µM* | . | 20% | -5%[10.9 µM]
c1cncc(Nc2nc(-c3ccncc3)cs2)c1 | -8% | 8% | 20µM* | 6% | 8%
CC(=O)c1cc(C)oc1C | 1% | -9% | 6% | -6%[1.84 µM] | -7%
CC(=O)OCC1OC(C#Cc2ccc(Cl)cc2)C=CC1OC(C)=O (stereo not drawn) | . | 2%[9.22 µM] | 6%[11.5 µM] | 2%[9.22 µM] | .
O[C@@H](c1cc([C@@]23C[C@H]4CC[C@@H]2C[C@H](C4)C3)nc2c(Cl)cc(Cl)cc12)C1CCCCN1 (stereo partly drawn) | . | . | . | . | -6%[10.9 µM]
Cc1ccc(S(=O)(=O)NCCSc2nnnn2-c2cc(C)ccc2C)cc1 | -3% | -3% | -5% | 5% | -8%
CCOc1ccc(-c2cc(CCCC(=O)NCc3cccnc3)no2)cc1 | ? | ? | 13µM* | 16µM* | -17%
Cc1cc(NC(=O)c2ccc(Cl)cc2)no1 | 4% | 7.9µM* | -4% | 7.9µM* | -44%
O=[N+]([O-])c1ccc(CSCc2ccc(Cl)cc2)cc1 | 1%[11.4 µM] | -15%[9.22 µM] | 18%[11.5 µM] | -3%[9.22 µM] | -12%[10.9 µM]
CCOc1ccc(CNC(=O)CSc2nnc(C)c3c(C)n(-c4ccccc4)nc23)cc1 | 1% | 25µM* | . | 2% | -8%[10.9 µM]
CN1CCN([C@@H]2Cc3ccccc3Sc3ccc(Cl)cc32)CC1 | -6% | 16µM* | -1% | 20µM* | .
O=C(Nc1cc2c(cc1C(=O)c1ccccc1Br)OCCO2)c1ccccc1 | 3% | 2% | . | 4% | -10%[10.9 µM]
SMILES | IkB signaling | p53ts 39C tox | ERK AVP block | p53ts 32C tox | Peg3 imprint
COc1ccccc1-c1nnc(Nc2nc3c(OC)cccc3s2)o1 | ? | ? | 12% | 4% | -58%
CCc1ccc(S(=O)(=O)Nc2cccc(-c3ccc(N4CCC(C)CC4)nn3)c2)s1 | ? | 10µM* | . | 13µM* | 6%[10.9 µM]
Cn1cccc1C(=O)Nc1nc(-c2ccccn2)cs1 | ? | ? | 16% | -27% | -84%
CSc1ncnc2nc[nH]c12 | 1% | 32% | . | 14% | -33%
CN1CC[C@H](CN2c3ccccc3Sc3ccccc32)C1 | 2%[11.4 µM] | -9%[9.22 µM] | 7%[11.5 µM] | 0%[9.22 µM] | -5%[10.9 µM]
CCN(CC)CCCNC(=O)c1ccc(-n2c(=O)c(=O)[nH]c3ccccc32)cc1 | . | 10% | . | -2% | .
COC(=O)c1ccccc1NC(=O)c1nc(S(=O)(=O)Cc2ccccc2F)ncc1Cl | 12% | 16% | . | 4% | 13%[10.9 µM]
CCCCCCCCCCCCC/C=C\[C@@H](O)[C@H](CO)NC(C)=O | 0% | 32µM* | ? | 25% | 1%
O=C(Nc1cc2c(cc1C(=O)c1ccccc1)OCCO2)c1ccc(Br)cc1 | 6% | 20µM* | . | -6% | -17%[10.9 µM]
Fc1ccccc1CSc1ncnc2c1oc1ccccc12 | 9% | 13µM* | -3% | 13µM* | -87%
CC(C)COc1ccc(C(=O)Nc2onc3c2CCCC3)cc1 | -2% | 16µM* | . | ? | -27%[10.9 µM]
C=C(C)CN(CC#N)CC(=C)C | 1%[11.4 µM] | -20%[9.22 µM] | 19%[11.5 µM] | 0%[9.22 µM] | 0%[10.9 µM]
COc1cccc(-c2nc(SCc3ccc(C)cc3)n3[nH]c(=O)cc3n2)c1 | -2% | 13µM* | . | -1% | ?
Cc1nc2cc(NC(=O)Nc3nccs3)ccc2n1C | 1% | 7.9µM* | -8% | 7.9µM* | -75%
c1ccc(N2CCN(c3ncnc4c3oc3ccccc34)CC2)cc1 | ? | -18% | 32µM* | ? | -14%
CC(C)Sc1ncc(Cl)c(C(=O)Nc2ccc(S(=O)(=O)N(C)c3ccccc3)cc2)n1 | ? | -24% | . | 12% | -10%[10.9 µM]
O=C(Nc1nc2ccc(F)cc2s1)c1nc(S(=O)(=O)Cc2ccccc2)ncc1Cl | -4% | ? | . | ? | -50%[10.9 µM]
